Records with an inconclusive call do not appear. Unmarked numbers belong to inactive results. The source made the active and inactive calls. Calls follow the shape of the full dose curve.
Experiment: S16 Schwann cell PMP22 intronic element beta-lactamase assay (AID 624044); also: nearly all actives have a fitted effect of over 15% in size;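 as to ratio activity, negative = inhibition: 0% = DMSO and -100% = potassium clavulanate positive control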
Details: S16 rat Schwann cells, PMP22 element beta-lactamase FRET, 24 h; series mostly up to 38.3 µM; ratio activity, negative = inhibition: at the top concentration
Summary of the method: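 Beta-lactamase reporter under a PMP22 intronic regulatory element in stable S16 rat Schwann cells; 24 h compound exposure. 460 nm blue signal normalized between DMSO (0%) and potassium clavulanate, with 535 nm FRET tracking viability; curves classed by r2 and response.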
Potency is read from the fitted curve at half-maximal effect.

Going from `CN1C(=O)CN=C(c2ccccc2)c2cc([N+](=O)[O-])ccc21` to `O=C(O)c1nn(Cc2ccc(Cl)cc2Cl)c2ccccc12`, the “ratio activity, negative = inhibition” value rises from -20.1% to 7.36%.

Compared with `CCN(CC)CCOC(=O)C(C)(c1ccccc1)c1ccccc1`, `CC(Cc1ccccc1)NCc1ccccc1Cl` (stereo not drawn) is higher in “ratio activity, negative = inhibition” value: -12.3% for the first, -4.31% for the second.

Compared with `NC(=O)OCCCc1ccccc1`, `CNC(=O)Oc1cccc2ccccc12` is higher in “ratio activity, negative = inhibition” value: 0.354% for the first, 4.79% for the second.

First: C=CCOC(Cn1ccnc1)c1ccc(Cl)cc1Cl (stereo not drawn)
Second: Clc1ccc(CO/N=C(\Cn2ccnc2)c2ccc(Cl)cc2Cl)c(Cl)c1
The “ratio activity, negative = inhibition” value of the first is lower: -15.7% for the first, -12.2% for the second.

First: Cc1ccc(N=CN(C)C=Nc2ccc(C)cc2C)c(C)c1
Second: Nc1ccc(N)cc1
The “ratio activity, negative = inhibition” value of the first is lower: -10.1% for the first, 0.353% for the second.

First: CCC1(CC)C(=O)NC(=O)NC1=O
Second: C#C[C@]1(O)CC[C@H]2[C@@H]3CCC4=CC(=O)CCC4=C3C=C[C@@]21CC
The “ratio activity, negative = inhibition” value of the first is higher: -0.237% for the first, -11.7% for the second.

Going from `COP(=O)(OC)C(O)C(Cl)(Cl)Cl` (stereo not drawn) to `CC(C)NCC(O)c1ccc(N)c(C#N)c1` (stereo not drawn), the “ratio activity, negative = inhibition” value rises from -24.4% to 3.12%.

Going from `CC(C)(C)OC(=O)c1ncn2c1[C@@H]1CCCN1C(=O)c1c(Br)cccc1-2` to `C[C@]12C=CC(=O)C=C1CC[C@@H]1[C@@H]2CC[C@@]2(C)[C@H]1CC[C@]2(C)O`, the “ratio activity, negative = inhibition” value falls from -0.254% to -6.18%.

First: CC[C@]1(O)CC[C@H]2[C@@H]3CCC4=CCCC[C@@H]4[C@H]3CC[C@@]21C
Second: CCCCCCCCCCCC[N+](C)(C)CCOc1ccccc1
The “ratio activity, negative = inhibition” value of the first is lower: -25.8% for the first, -19.3% for the second.

Going from `CC(C)[N+](C)(CCC(C(N)=O)(c1ccccc1)c1ccccc1)C(C)C` to `COc1ccc(CN2CCNCC2)c(OC)c1OC`, the “ratio activity, negative = inhibition” value falls from 4.3% [at 17.1 µM] to -10.7% [at 17.1 µM].

For `CCCCCCCCCCCCCCCC[n+]1ccccc1`, the Potency was 12.6 µM (active).
With `COP(=O)(OC)OC=C(Cl)Cl` the Potency was 15.8 µM (active).
With `NC(N)=NN=C(/C=C/c1ccc([N+](=O)[O-])o1)/C=C/c1ccc([N+](=O)[O-])o1` the Potency was 9.99 µM (active).
